# Reference: the supplement of paper PMC6555819
# Experiments:
# Assay in all cases: PBM binding z-score (relative to random genomic background probes); higher = stronger binding; sequences stand for … in GC…GCGATTGACAGCGTAGAATGAAGG
# [1] = system: RARg:RXRa (NR concentration 270 nM, RXRa partner concentration 90 nM)
# In short: (§1)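 Custom Agilent 4×180K protein-binding microarrays carried double-stranded probes. Their 34-nt variable regions held direct-repeat seeds, single-nucleotide variants, half-site ablations and random human genomic background sequences. Arrays were incubated 1 h with ligand-free nuclear receptor dimers in PBS pH 7.4, 2% milk, 0.02% Triton X-100, 1 mM DTT, 0.2 mg/mL BSA and 0.4 mg/ml salmon testes DNA. Antibodies against each partner (one per run) detected binding, and scanned fluorescence was regression-normalized. Binding z-scores use random background probes as reference.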
# [2] = system: RARg homodimer (NR concentration 270 nM)
# In short: as §1
# [3] = system: RXRa DBDmut IVT, anti-RXR (DBD mutation: RXRa K156A/R161A, NR concentration 90 nM)
# In short: as §1
# [4] = system: RXRa homodimer (NR concentration 180 nM)
# In short: as §1
# [5] = system: THRa:RXRa (NR concentration 90 nM, RXRa partner concentration 90 nM)
# In short: as §1
# [6] = system: THRa homodimer (NR concentration 90 nM)
# In short: as §1
# [7] = system: VDR homodimer (NR concentration 270 nM)
# In short: as §1
Sequence,PBM binding z-score [1],PBM binding z-score [2],PBM binding z-score [3],PBM binding z-score [4],PBM binding z-score [5],PBM binding z-score [6],PBM binding z-score [7]
CCTTACGGGTAACGAGGTTATAGCACGACGAGCG,1.01,0.837,-0.598,1.43,1.35,0.247,0.527
TAGCCTAGGTTATGGGCCAGTATACCACGCGAAC,0.379,0.719,-0.976,0.432,0.373,-0.271,-0.399
GCTTACAGGTCAAAGGTTATAGCATGAATAGAAT,7.18,5.44,2.31,9.21,4.11,0.393,1.47
TCTAGTTGGTCACGGAGGGCACACACGACGGGTA,2.15,2.4,0.575,1.35,1.03,0.258,0.915
TAGCCTAGGTCACATCGGGCCAGTATACGCTATA,4.02,4.72,0.602,3.09,4.5,1.15,0.412
CCTGCTAGGTCATGGTCAGCGAATCTACAGTATG,4.05,4.93,1.92,3.09,2.9,1.16,0.226
GTTACAGGGTCAAGGCCAGAGTACGCGTATTGAT,5.65,5.24,2.91,6.16,3.62,1.53,2.86
TCTGCTAGGTCATCGATGGTCAGCTAATCTGCTA,3.79,4.88,1.53,2.73,3.33,0.553,-0.0904
CAAACTAGTTCAAGAGGTCAAAGTCCGCTTCCCG,6.53,5.81,3.18,7.43,3.77,1.92,4.98
CTCGAAAGGTCGTGCTCAGATGAGTATACCAAAC,4.06,3.84,1.66,4.62,2.22,-0.171,1.15
CGAACGAGGTCAAAGGACAGTGAAAGGCGACGTA,6.46,6.17,4.61,6.91,3.88,1.79,3.52
CCTAGTTGGTCAAGGTCACATACGCTATAGGTAC,4.18,4.37,2.21,3.89,3.96,3.88,3.56
TCTCGGAGGACACTAAAGGTCAGAGCTCGACATC,4.4,4.68,1.11,3.98,3.48,1.1,0.787
CGAACTAGGTCAAGGGACAGTGAAAGGCGACGTA,3.82,4.43,0.75,2.43,2.63,0.755,0.0374
TACCCTAGGTCATGGGCCAGTATACCACGCGAAC,4.53,4.92,0.55,4,3.26,2.22,1.35
ATCGAAAGGTCGAAGGTGCGTATACCCACCCGAA,3.93,3.91,1.37,4.23,1.66,-0.362,0.858
TTGCCAAGGTGAAAGGTCGTTGATGCACGCCTTG,4.33,2.25,0.468,5.91,3.3,0.784,1.34
CCTACTGGGCCACGAAAGGCCATTGATTCAGTGA,0.332,0.725,-0.292,-0.0677,1.15,-0.457,-0.271
CGTCCAAGGTCAGCGGGTCAGTGAAAGCGACGTG,6.32,6.61,2.67,4.98,3.74,2.34,1.76
CAAACTAGGTCACAAAAGGTCAAAGTCGAATGAC,7.42,8.02,2.52,7.78,4.76,2.22,3.98

Sequence,PBM binding z-score [1],PBM binding z-score [2],PBM binding z-score [3],PBM binding z-score [4],PBM binding z-score [5],PBM binding z-score [6],PBM binding z-score [7]
TAGCCTAGGTCATGGGCCAGTGTACCACGCGAAC,4.41,4.65,0.252,3.76,3.13,1.23,0.706
CGCACTAGGTCATCCAGGACAGTGAATACATTGA,3.99,4.51,2.26,2.76,3.73,2.4,1.76
AGAATGAGGTCAAGATCAGGGAAACAGAATACAT,6.53,6.24,4.15,6.66,4.29,2.98,3.31
CGAACTAGGTCATCCAGGTCAGTGAATACATTGA,4.85,5.61,2.52,3.47,4.21,2.83,3.77
GCTTACGGGTCCAAGGTTATAGCATGAATAGAAT,0.631,0.599,2.18,0.914,1.34,0.551,1.97
TCTAGTTGGTCACGGAGGTCCCACACGACGGGTA,1.02,1.61,0.484,0.931,0.42,0.108,-0.235
CGAACTAGGTCACCCAGGACAGTGAATACATTGA,4.24,5.04,2.03,3.13,3.66,2.18,1.89
CGTCCAAGGTCGAAGGTCAGTGAAGAGATGACGG,4.83,4.64,1.82,6.09,3.04,0.66,1.14
ATATGTAGGTTAGCTGAGGTCATTCAGACTAGGC,3.95,3.72,1.9,4.53,5.33,4.38,5.55
TTGCCTAGGTCATTGGGCCAGTATAGTACGCATC,3.73,4.22,1.9,2.8,2.89,1.05,1.14
AGAATGAGGTCATACGTAGATCAGGGAAGAAAGT,6.31,5.97,4.7,6.67,4.18,3.25,4.56
CCTTACGGGTCAAGGTTATAGCCCGGGTGGTACG,5.05,5.24,-0.0321,5.76,3.1,0.694,1.24
TAGCCTAGGTCATACAGGGGCCAGTATAGAAAGC,5.98,4.71,1.04,3.26,3.27,0.799,0.824
ACTTAAGGGTCAACGAGGTTATAGCACGCGTATA,6.9,6.85,3.8,7.56,4.4,1.07,5.42
CGTCCAAGGTCATAGAGGTCAGTGAATGCCGAGT,7.06,7.75,4.4,7.55,4.38,3.51,7.8
GGAACGAGGTCAAGTTGATAGCAGAGTTTGATGG,6.84,7.08,4.6,7.65,4.27,2.78,5.11
CGTCAAAGTTCAAGGTCACGTAACAGAAAGCAGC,7.15,8.05,4.52,7.07,4.54,4.62,5.21
TACCCTAGGTCATTCAGGGGCCAGTATAGAAAGC,6.19,5.02,1.56,3.18,3.65,1.29,1.84
CCAACTGGGCCAAAAAGGTCATTGATGCCGATAA,4.71,4.35,0.992,5.08,3.11,0.427,2.62
TGTCAATGTTCAAAGGTAACGTAAGTATCCACAC,0.811,0.759,-0.404,0.776,1.24,-0.064,-0.453

Sequence,PBM binding z-score [1],PBM binding z-score [2],PBM binding z-score [3],PBM binding z-score [4],PBM binding z-score [5],PBM binding z-score [6],PBM binding z-score [7]
CGTCTAAGGTCATAGGAGGTCAGTGAAGACAGAT,7.35,7.8,4.42,7.22,5.51,4.81,4.89
CGAACTAGGTCAAGGCCAGTGAATCTCCGCACGC,3.79,4.63,1.47,2.73,3.12,0.958,0.111
GATACAGGGTCAAGGTCAGAGTACGCGTATTGAT,6.26,6.78,2.78,6.63,4.45,3.55,4.39
ACTTACGGCTCAACGAGGTTATAGCACGCGTATA,0.411,0.49,0.343,0.9,1.33,0.562,0.756
CCTACGGGGCCACGAAAGGTCATTGATTCAGTGA,5.49,5.3,0.662,5.74,4.64,0.878,2.64
AGAATGAGGTTAAGTTCAGGGAAACAGAATACAT,3.41,2.98,2.38,3.6,3.34,1.48,3.44
CGTCAAAGTTCAACTGAGGTAACGTAAAGCACGC,6.11,6.84,4.76,5.4,5.27,1.89,4.07
TCTCGGAGGAAACGAAAGGTCAGAGCTCGACATC,4.03,3.59,0.822,4.07,2.59,0.0929,0.612
CGAACTAGGTCATCCAGGACCGTGAATACATTGA,3.95,4.72,2.15,2.82,3.12,0.969,0.996
CCTACTGGTCCAAGGTCATTGATCAGTCAAAGCA,3.84,3.4,2,3.96,3.59,3.48,3.1
AGTCAAAGTTCAGGACGAGGTAACGTTAAGCACG,4.79,4.82,3,2.87,3.83,1.82,2.56
CTATGTAGGTCAAGGGGGTCATTCAGTTTGAAAG,7.26,6.93,3.29,7.64,4.27,2.15,7.37
CTATGTAGGTTACGGGGGTCATTCAGTTTGAAAG,5.91,4.59,2.61,6.14,4.12,2.03,5.93
CGAACTAGGTCGCCAGGACAGTGAAGAGGTTGGA,0.757,1.27,0.47,0.761,1.68,0.578,-0.15
CCTACTGGGCCAAAGGTGATTGATTCCAATGCTC,0.547,0.234,-0.2,0.624,0.0559,-0.0264,0.165
CGAACAAGGTCATTGACAGGACAGTGAATAGTAA,6.27,5.95,4.45,5.53,3.96,2.16,3.2
CCTACTGGACCAAGGTCATTGATCAGTCAAAGCA,3.7,2.94,1.91,3.39,3.43,2.69,3.61
ACGCGGAGGACAAAGGTCAGAGCTACGCCAGTGA,6.23,5.34,0.687,5.4,3.38,0.463,0.908
